According to PubChem BioAssay (NCI):
Compounds without any hit were thinned out: in the full panel of roughly 83,000, 20% have a hit.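 A percent growth of 40 corresponds to 60% growth inhibition; 0 means no net growth; -100 means all cells died. Active threshold: below 10.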 Activity calls are given as the source filed them.

Test system: OVCAR-8 ovarian
Assay: NCI-60 one-dose screen, 48 h (100 = growth as untreated, 0 = no growth, -100 = all killed)
Details: 10 µM unless noted

Question: For `CC(=O)Nc1ccc(O)c(C)c1`, which growth is on record?
Answer: 100% (inactive)

Question: How did the growth turn out when `O=C(c1cccc(C(=O)c2ccc3c4c(cccc24)C(=O)N(c2ccccc2)C3=O)c1)c1ccc2c3c(cccc13)C(=O)N(c1ccccc1)C2=O` was run?
Answer: 88.8% (inactive)

Question: With `Cc1ccc(S(=O)(=O)Oc2ccc3sc4c(CO)ccc(NCCN(C)C)c4c(=O)c3c2)cc1` as the molecule, how does the growth read?
Answer: -73.3% [100 µM] (active)

Question: How did the growth turn out when `O=C1NC(=O)/C(=C\c2ccncc2)N1` was run?
Answer: 103% (inactive)

Question: For `O=C(c1ccccc1O)N1CCCC1`, which growth is on record?
Answer: 99.3% (inactive)

Question: With `C1Cc2onc(-c3noc4c3CCC4)c2C1` as the molecule, how does the growth read?
Answer: 110% (inactive)

Question: `O=S(=O)(O)c1ccc(O)c(C2CCCCC2)c1` was tested. Which growth did it give?
Answer: 102% (inactive)

Question: `CNc1ccccc1C(=O)N/N=C/C=C/c1ccccc1` was tested. Which growth did it give?
Answer: 6.6% (active)

Question: Which growth does the source give for `O=C(O)CC1=CCCCC1` here?
Answer: 104% (inactive)

Question: Which growth does the source give for `CC(C)c1ccc(C(=O)OCCCl)cc1` here?
Answer: 94% (inactive)

Question: With `CCCCCCCCNC(=O)C(C)C` as the molecule, how does the growth read?
Answer: 109% (inactive)

Question: How did the growth turn out when `Cc1ccc(C)c2c1CCC2=O` was run?
Answer: 104% (inactive)

Question: How did the growth turn out when `CC1(C)CCC(C)(C)NC(=S)N1` was run?
Answer: 106% (inactive)

Question: For `COc1ccc(/C=N/NC(=O)COCC(=O)N/N=C/c2ccc(OC)cc2)cc1`, which growth is on record?
Answer: 104% (inactive)

Question: With `Cc1ccccc1NC(=O)Oc1ccc(Cl)cc1C(=O)c1ccccc1` as the molecule, how does the growth read?
Answer: 91.4% (inactive)

Question: `CC(=O)c1cccs1` was tested. Which growth did it give?
Answer: 102% (inactive)

Question: `CSc1cnc2ccccc2n1` was tested. Which growth did it give?
Answer: 95.5% (inactive)

Question: How did the growth turn out when `CCCC(OC(C)=O)c1ccc2c(c1)OCO2` (centres undefined) was run?
Answer: 99% (inactive)

Question: With `CC(C)N(C(=O)c1ccccc1)C(C)C` as the molecule, how does the growth read?
Answer: 111% (inactive)

Question: Which growth does the source give for `O=C(O)c1ccc(OCc2ccccc2)cc1` here?
Answer: 97.9% (inactive)

Question: `COc1cc(C(=O)O)c(O)c(C(C)(C)C)c1` was tested. Which growth did it give?
Answer: 104% (inactive)

Question: `CC1(C)OC2C(CO)OC(n3ccc(=O)[nH]c3=O)C2O1` (centres undefined) was tested. Which growth did it give?
Answer: 91.8% (inactive)

Question: How did the growth turn out when `Cc1cccnc1NC1OC(=O)c2ccccc21` (centres undefined) was run?
Answer: 107% (inactive)

Question: For `NS(=O)(=O)c1cc(=O)[nH]c(=O)[nH]1`, which growth is on record?
Answer: 114% (inactive)

Question: How did the growth turn out when `CCC1CCC(C)NC1` (centres undefined) was run?
Answer: 102% (inactive)

Question: Which growth does the source give for `Cc1ccc2[nH]c3ccccc3c2c1` here?
Answer: 98.4% (inactive)

Question: With `C=C1C(=O)C2CCN1CC2` as the molecule, how does the growth read?
Answer: 110% (inactive)

Question: Which growth does the source give for `C=CCNC(=S)N/C=C(/C(=O)c1ccccc1)c1ccccc1` here?
Answer: 117% (inactive)

Question: How did the growth turn out when `CCc1ccccc1C(=O)N(CC)CC` was run?
Answer: 105% (inactive)

Question: How did the growth turn out when `CN(C)CCOC(=O)Nc1ccc(Cc2ccc(NC(=O)OCCN(C)C)cc2)cc1` was run?
Answer: 98.2% [100 µM] (inactive)

Question: Which growth does the source give for `CC(C)NC(=O)OCc1c(COC(=O)NC(C)C)c(-c2ccc(Cl)cc2)n2c1CCC2` here?
Answer: 63.3% (inactive)

Question: How did the growth turn out when `Nc1ccc2c(c1)Cc1cc(N)c(N)cc1-2` was run?
Answer: 96.7% (inactive)

Question: Which growth does the source give for `CCOC(=O)C(=O)CC(=O)c1ccccc1` here?
Answer: 101% (inactive)

Question: `CCNc1ncnc2[nH]ncc12` was tested. Which growth did it give?
Answer: 72.3% (inactive)

Question: With `COc1nc(Nc2cccc(C(F)(F)F)c2)nc(OC)n1` as the molecule, how does the growth read?
Answer: 96% (inactive)

Question: Which growth does the source give for `CC(=O)c1cccc(O)c1` here?
Answer: 103% (inactive)

Question: How did the growth turn out when `CC(C)c1ccccc1NC(=O)N1CCC(C(C)C)CC1` was run?
Answer: 105% (inactive)

Test system: OVCAR-5 ovarian
Assay: as above
Details: 10 µM unless noted

Question: For `CC(=O)Nc1ccc(O)c(C)c1`, which growth is on record?
Answer: 104% (inactive)

Question: Which growth does the source give for `O=C(c1cccc(C(=O)c2ccc3c4c(cccc24)C(=O)N(c2ccccc2)C3=O)c1)c1ccc2c3c(cccc13)C(=O)N(c1ccccc1)C2=O` here?
Answer: 111% (inactive)

Question: Which growth does the source give for `Cc1ccc(S(=O)(=O)Oc2ccc3sc4c(CO)ccc(NCCN(C)C)c4c(=O)c3c2)cc1` here?
Answer: -93.2% [100 µM] (active)

Question: How did the growth turn out when `O=C1NC(=O)/C(=C\c2ccncc2)N1` was run?
Answer: 98.3% (inactive)

Question: Which growth does the source give for `O=C(c1ccccc1O)N1CCCC1` here?
Answer: 98.9% (inactive)

Question: With `C1Cc2onc(-c3noc4c3CCC4)c2C1` as the molecule, how does the growth read?
Answer: 103% (inactive)

Question: How did the growth turn out when `O=S(=O)(O)c1ccc(O)c(C2CCCCC2)c1` was run?
Answer: 103% (inactive)

Question: With `CNc1ccccc1C(=O)N/N=C/C=C/c1ccccc1` as the molecule, how does the growth read?
Answer: 47.1% (inactive)

Question: For `O=C(O)CC1=CCCCC1`, which growth is on record?
Answer: 98.5% (inactive)

Question: With `CC(C)c1ccc(C(=O)OCCCl)cc1` as the molecule, how does the growth read?
Answer: 96.5% (inactive)

Question: For `CCCCCCCCNC(=O)C(C)C`, which growth is on record?
Answer: 97.9% (inactive)

Question: `Cc1ccc(C)c2c1CCC2=O` was tested. Which growth did it give?
Answer: 95.8% (inactive)

Question: `CC1(C)CCC(C)(C)NC(=S)N1` was tested. Which growth did it give?
Answer: 102% (inactive)

Question: For `COc1ccc(/C=N/NC(=O)COCC(=O)N/N=C/c2ccc(OC)cc2)cc1`, which growth is on record?
Answer: 108% (inactive)

Question: With `Cc1ccccc1NC(=O)Oc1ccc(Cl)cc1C(=O)c1ccccc1` as the molecule, how does the growth read?
Answer: 105% (inactive)

Question: How did the growth turn out when `CC(=O)c1cccs1` was run?
Answer: 103% (inactive)

Question: `CSc1cnc2ccccc2n1` was tested. Which growth did it give?
Answer: 101% (inactive)

Question: For `CCCC(OC(C)=O)c1ccc2c(c1)OCO2` (centres undefined), which growth is on record?
Answer: 106% (inactive)

Question: Which growth does the source give for `CC(C)N(C(=O)c1ccccc1)C(C)C` here?
Answer: 96.3% (inactive)

Question: With `O=C(O)c1ccc(OCc2ccccc2)cc1` as the molecule, how does the growth read?
Answer: 93.5% (inactive)

Question: For `COc1cc(C(=O)O)c(O)c(C(C)(C)C)c1`, which growth is on record?
Answer: 99.2% (inactive)

Question: For `CC1(C)OC2C(CO)OC(n3ccc(=O)[nH]c3=O)C2O1` (centres undefined), which growth is on record?
Answer: 104% (inactive)

Question: Which growth does the source give for `Cc1cccnc1NC1OC(=O)c2ccccc21` (centres undefined) here?
Answer: 106% (inactive)

Question: With `NS(=O)(=O)c1cc(=O)[nH]c(=O)[nH]1` as the molecule, how does the growth read?
Answer: 112% (inactive)

Question: How did the growth turn out when `CCC1CCC(C)NC1` (centres undefined) was run?
Answer: 107% (inactive)

Question: How did the growth turn out when `Cc1ccc2[nH]c3ccccc3c2c1` was run?
Answer: 105% (inactive)

Question: With `C=C1C(=O)C2CCN1CC2` as the molecule, how does the growth read?
Answer: 99.6% (inactive)

Question: With `C=CCNC(=S)N/C=C(/C(=O)c1ccccc1)c1ccccc1` as the molecule, how does the growth read?
Answer: 97.7% (inactive)

Question: `CCc1ccccc1C(=O)N(CC)CC` was tested. Which growth did it give?
Answer: 99.4% (inactive)

Question: `CN(C)CCOC(=O)Nc1ccc(Cc2ccc(NC(=O)OCCN(C)C)cc2)cc1` was tested. Which growth did it give?
Answer: 85.1% [100 µM] (inactive)

Question: With `CC(C)NC(=O)OCc1c(COC(=O)NC(C)C)c(-c2ccc(Cl)cc2)n2c1CCC2` as the molecule, how does the growth read?
Answer: 85.1% (inactive)

Question: With `Nc1ccc2c(c1)Cc1cc(N)c(N)cc1-2` as the molecule, how does the growth read?
Answer: 107% (inactive)

Question: Which growth does the source give for `CCOC(=O)C(=O)CC(=O)c1ccccc1` here?
Answer: 95.1% (inactive)

Question: How did the growth turn out when `CCNc1ncnc2[nH]ncc12` was run?
Answer: 104% (inactive)

Question: Which growth does the source give for `COc1nc(Nc2cccc(C(F)(F)F)c2)nc(OC)n1` here?
Answer: 116% (inactive)

Question: Which growth does the source give for `CC(=O)c1cccc(O)c1` here?
Answer: 96.4% (inactive)

Question: How did the growth turn out when `CC(C)c1ccccc1NC(=O)N1CCC(C(C)C)CC1` was run?
Answer: 117% (inactive)
